Experimental data taken from PubChem BioAssay (Tox21).
Records with an inconclusive call do not appear. A call without a number means that no potency is given here. Values without a mark were called inactive. Activity calls are given as the source filed them. Unless noted, calls come from the whole dose curve; as a rule, active = well fitted curve in the direction sought with a large enough effect in the repeat runs; inconclusive = weak or mixed curves; inactive = no such curve, though single readings can be large; an effect the other way counts as inactive or inconclusive.

How the values were obtained:
[1] = molecular target: Luciferin 4-monooxygenase (Photinus pyralis) (UniProt P08659); assay: qHTS assay to identify small molecule inhibitors of firefly luciferase (AID 1224835); note: nearly all actives have a fitted effect of over 25% in size; note: potency is the fitted concentration of half-maximal effect
Chain of Luciferin 4-monooxygenase (Photinus pyralis) (P08659 whole entry, looked up): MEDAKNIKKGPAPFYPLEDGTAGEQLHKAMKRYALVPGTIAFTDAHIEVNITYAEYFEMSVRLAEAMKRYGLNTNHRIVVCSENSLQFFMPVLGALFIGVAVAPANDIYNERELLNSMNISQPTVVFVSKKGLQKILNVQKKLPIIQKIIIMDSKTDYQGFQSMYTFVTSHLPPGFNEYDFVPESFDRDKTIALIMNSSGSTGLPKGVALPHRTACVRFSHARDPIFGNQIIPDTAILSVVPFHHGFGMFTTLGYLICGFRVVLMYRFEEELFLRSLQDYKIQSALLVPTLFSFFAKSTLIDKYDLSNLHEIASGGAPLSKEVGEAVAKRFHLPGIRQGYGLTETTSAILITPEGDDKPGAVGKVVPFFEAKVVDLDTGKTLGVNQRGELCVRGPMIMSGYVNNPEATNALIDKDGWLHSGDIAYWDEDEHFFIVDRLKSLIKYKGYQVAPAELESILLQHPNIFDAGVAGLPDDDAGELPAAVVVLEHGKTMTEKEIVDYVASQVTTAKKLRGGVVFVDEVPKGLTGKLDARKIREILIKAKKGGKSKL
Method in brief: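 Biochemical qHTS: compounds run as interplate titrations against purified firefly enzyme, with D-luciferin and ATP each at its KM concentration. Light output recorded by CCD imaging.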

[2] = qHTS assay to identify small molecule agonists of the constitutive androstane receptor (CAR) signaling pathway - cell viability counter screen (AID 1224836); note: nearly all actives have a fitted effect of over 45% in size; note: potency is the fitted concentration of half-maximal effect
Method in brief: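 HepG2-CYP2B6-hCAR, 2500 cells/well, 4 h pre-incubation; cpd 15 conc + PK11195 0.75 uM final; 23 h, 37 C/5% CO2; CellTiter-Fluor, fluorescence.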

[3] = qHTS assay to identify small molecule antagonists of the constitutive androstane receptor (CAR) signaling pathway - cell viability counter screen (AID 1224837); note: nearly all actives have a fitted effect of over 45% in size; note: potency is the fitted concentration of half-maximal effect
Method in brief: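 In quantitative HTS format, compounds at 15 concentrations were applied to HepG2 cells double-transfected with hCAR and CYP2B6-2.2kb under 50 nM CITCO stimulation; live-cell protease activity was read after 23 hr via CellTiter-Fluor.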

[4] = molecular target: Nuclear receptor subfamily 1 group I member 3 (Homo sapiens) (UniProt Q14994); assay: qHTS assay to identify small molecule antagonists of the constitutive androstane receptor (CAR) signaling pathway (AID 1224838); note: nearly all actives have a fitted effect of over 40% in size
Chain of Nuclear receptor subfamily 1 group I member 3 (Homo sapiens) (Q14994 whole entry, looked up): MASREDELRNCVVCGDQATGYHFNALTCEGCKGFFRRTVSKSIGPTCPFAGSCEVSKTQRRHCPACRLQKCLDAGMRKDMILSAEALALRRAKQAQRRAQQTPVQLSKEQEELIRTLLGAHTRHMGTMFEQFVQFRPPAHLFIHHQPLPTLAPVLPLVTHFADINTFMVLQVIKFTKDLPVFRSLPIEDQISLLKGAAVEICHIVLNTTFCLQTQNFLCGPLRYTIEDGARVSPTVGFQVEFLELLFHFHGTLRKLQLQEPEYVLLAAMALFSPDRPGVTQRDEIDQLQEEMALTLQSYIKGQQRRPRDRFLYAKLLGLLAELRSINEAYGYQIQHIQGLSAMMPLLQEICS
Method in brief: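 CITCO-stimulated (50 nM final) HepG2 cells stably transfected with hCAR and CYP2B6-2.2kb luciferase were exposed to compounds at 15 concentrations for 24 h at 37 C/5% CO2. A luciferase reagent was added and luminescence recorded after 30 min.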

[5] = molecular target: Nuclear receptor subfamily 1 group I member 3 (Homo sapiens) (UniProt Q14994); assay: qHTS assay to identify small molecule agonists of the constitutive androstane receptor (CAR) signaling pathway (AID 1224839);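 note: HepG2 cells stably carrying human CAR and a CYP2B6 luciferase reporter; series mostly up to about 92 µM; nearly all actives have a fitted effect of over 15% in size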
Method in brief: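 HepG2-CYP2B6-hCAR cells, 2500/well, 4 h pre-incubation; compounds 15 conc.; PK11195 0.75 uM final; 24 h, 37 C/5% CO2; ONE-Glo luciferase read.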

[6] = molecular target: Thyrotropin receptor (Homo sapiens) (UniProt P16473); assay: qHTS assay to identify small molecule agonists of the thyroid stimulating hormone receptor (TSHR) signaling pathway (AID 1224843; calls by dose curve; note: nearly all actives have a fitted effect of over 45% in size; note: potency is the fitted concentration of half-maximal effect)
Chain of Thyrotropin receptor (Homo sapiens) (P16473 whole entry, looked up): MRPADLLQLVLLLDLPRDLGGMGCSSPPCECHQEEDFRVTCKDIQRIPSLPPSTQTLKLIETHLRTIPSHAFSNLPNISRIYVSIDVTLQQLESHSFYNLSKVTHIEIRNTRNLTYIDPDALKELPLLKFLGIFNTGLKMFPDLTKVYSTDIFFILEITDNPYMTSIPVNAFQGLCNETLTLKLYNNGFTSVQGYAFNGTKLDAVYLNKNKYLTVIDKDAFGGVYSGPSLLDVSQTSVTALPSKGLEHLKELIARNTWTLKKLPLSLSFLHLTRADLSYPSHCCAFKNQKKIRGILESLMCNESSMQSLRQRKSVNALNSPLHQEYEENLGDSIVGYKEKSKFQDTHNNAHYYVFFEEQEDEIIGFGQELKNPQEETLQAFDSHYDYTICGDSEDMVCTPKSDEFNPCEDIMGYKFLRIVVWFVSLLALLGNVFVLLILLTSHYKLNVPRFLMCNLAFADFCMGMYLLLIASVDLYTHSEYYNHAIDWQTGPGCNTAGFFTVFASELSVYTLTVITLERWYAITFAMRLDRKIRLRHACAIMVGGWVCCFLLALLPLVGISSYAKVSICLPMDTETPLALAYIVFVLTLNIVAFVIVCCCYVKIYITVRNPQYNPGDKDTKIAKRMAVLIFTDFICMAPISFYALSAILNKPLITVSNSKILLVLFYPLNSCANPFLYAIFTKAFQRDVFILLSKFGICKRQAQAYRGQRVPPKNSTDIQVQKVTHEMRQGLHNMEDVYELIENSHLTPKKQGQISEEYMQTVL
Method in brief: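 HEK293/TSHR, 800 cells/well; cpd 30 min RT; add cAMP-d2 + anti-cAMP-cryptate, 1 h RT; fluorescence read on plate reader. 15-pt titration, n=3.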

[7] = qHTS assay to identify small molecule antagonists of the estrogen related receptor signaling pathway with the pleiotropic PPARgamma coactivator (PGC) from Tox21 10K library - cell viability counter screen (AID 1224840; active = well fitted cell-killing curve with a large enough effect in the repeat runs, not every such curve was filed as active; note: nearly all actives have a fitted effect of over 40% in size)
Method in brief: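 Viability counter screen, PGC/ERR cells: 17.5 h compound exposure at 37 C, CellTiter-Fluor fluorescence endpoint.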

[8] = qHTS assay to identify small molecule antagonists of the estrogen related receptor signaling pathway with the pleiotropic PPARgamma coactivator (PGC) from Tox21 10K library (AID 1224841; call rule not given here; note: series mostly up to about 92 µM; actives are mostly falling curves and most rising ones were filed inactive; nearly all actives have a fitted effect of over 50% in size)
Method in brief: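 In the PGC/ERR line, DMSO solutions of test chemicals are pin-delivered to 2,000 cells/well six hours after dispensing. Following eighteen hours' incubation, One-Glo reagent is added and luminescence recorded.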

[9] = qHTS assay to identify small molecule agonists of the estrogen related receptor signaling pathway with the pleiotropic PPARgamma coactivator (PGC) from Tox21 10K library (AID 1224842); note: nearly all actives have a fitted effect of over 15% in size; note: potency is the fitted concentration of half-maximal effect
Method in brief: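 PGC/ERR reporter cell line, 2,000 cells per well, incubated 6 h at 37 C before 23 nL compound in DMSO was added. After 18 h at 37 C, One-Glo luminescence read following 30 min at room temperature.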

[10] = qHTS assay to identify small molecule agonists of the hypoxia (HIF-1) signaling pathway - cell viability counter screen (AID 1224844; calls by dose curve; note: nearly all actives have a fitted effect of over 50% in size; note: potency is the fitted concentration of half-maximal effect)
Method in brief: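 Same wells as the HIF-1 reporter screen; ME-180 cells carrying HRE-bla, 17 hr treatment at 37C; CellTiter-Glo luminescence read after 30 min at room temperature.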

Compound	Potency [1]	Potency [2]	Potency [3]	Potency [4]	Potency [5]	Potency [6]	Potency [7]	Potency [8]	Potency [9]	Potency [10]
CCCCCCC(CO)CCCC (stereo unspecified)	inactive	inactive	inactive	inactive	inactive	inactive				
Cc1ccc2nc(N)[nH]c(=O)c2c1Sc1ccncc1	inactive	inactive	inactive	inactive			inactive	inactive	inactive	inactive
Nc1ccc(NC(=O)c2ccc(N)cc2)cc1	40 µM (active)	inactive	inactive	inactive	inactive			inactive	inactive	inactive
C[C@@H]1[C@H](O)[C@@H](C)/C=C/C=C\C=C\C=C\C=C\C=C\C=C\[C@H](O[C@@H]2O[C@H](C)[C@@H](O)[C@H](N)[C@@H]2O)C[C@@H]2O[C@](O)(C[C@@H](O)C[C@@H](O)[C@H](O)CC[C@@H](O)C[C@@H](O)CC(=O)O[C@H]1C)C[C@H](O)[C@H]2C(=O)O (stereo in doubt)	inactive	inactive	inactive	inactive		inactive	inactive			
Cc1cc(CCC(=O)OCCOCCOCCOC(=O)CCc2cc(C)c(O)c(C(C)(C)C)c2)cc(C(C)(C)C)c1O	inactive	inactive	inactive	inactive	inactive	15 µM (active)				inactive
CCCOC(=O)c1c(Cl)c(Cl)c(Cl)c(Cl)c1C(=O)OCCC	inactive	inactive	inactive	inactive			inactive	inactive	inactive	inactive
CC(=O)NCCO	inactive	inactive	inactive	inactive	inactive	inactive				inactive
Cc1ccc(N(CCO)CCO)cc1	inactive	inactive	inactive	inactive	inactive	inactive				inactive
COc1ccc(C2C(=O)c3ccccc3C2=O)cc1	3.09 µM (active)	inactive	inactive	inactive			inactive	inactive	10.6 µM (active)	inactive
CNc1c2c(nn1C)CCCC2	inactive	inactive	inactive			inactive	inactive			inactive
Cc1ccc(S(=O)(=O)NC(=O)NC2CCCCC2)cc1	inactive	inactive	inactive			inactive	inactive			
CC(C)C1CCC(C(=O)N[C@H](Cc2ccccc2)C(=O)O)CC1 (stereo partly specified)	inactive	inactive	inactive			inactive	inactive			inactive
CCCCCCCC/C=C\CCCCCCCC(=O)OCCO	inactive	inactive	inactive			inactive	inactive			
CCC(CO)(CO)CO	inactive	inactive	inactive			inactive	inactive			inactive
CC[C@H]1OC(=O)[C@H](C)[C@@H](O[C@H]2C[C@@](C)(OC)[C@@H](O)[C@H](C)O2)[C@H](C)[C@@H](O[C@@H]2O[C@H](C)C[C@H](N(C)C)[C@H]2O)[C@](C)(O)C[C@@H](C)/C(=N\OCOCCOC)[C@H](C)[C@@H](O)[C@]1(C)O	inactive	25.5 µM (active)	14.3 µM (active)			inactive	inactive	inactive	inactive	
CCOc1ncc(F)c(=O)[nH]1	inactive	inactive	inactive			inactive	inactive			inactive
CCCCC(CC)COS(=O)(=O)O (stereo unspecified)	inactive	inactive	inactive			inactive	inactive	inactive	inactive	inactive
CCN(CC)C(=O)N1CCN(C)CC1	inactive	inactive	inactive			inactive	inactive		inactive	
CC(=O)C(=O)CC(C)C	inactive	inactive	inactive			inactive	inactive			
CN1CCCN(C(c2ccccc2)c2ccc(Cl)cc2)CC1 (stereo unspecified)	inactive	26.6 µM (active)	29.8 µM (active)		inactive	inactive		inactive	inactive	21.3 µM (active)
CCCCCCC(O)CCOC(C)=O (stereo unspecified)	inactive	inactive	inactive			inactive	inactive	inactive	inactive	inactive
O=P(O)(O)Oc1ccccc1	inactive	inactive	inactive			inactive	inactive			inactive
CC1=CC[C@@]23C[C@@H]1C(C)(C)[C@@H]2CC[C@H]3C	inactive	inactive	inactive		inactive	inactive	inactive			inactive
NC(=O)c1ccccc1[N+](=O)[O-]	inactive	inactive	inactive			inactive	inactive			
C=CC(=O)NC(C)C	inactive	inactive	inactive			inactive	inactive	inactive	inactive	
CC(=O)NNC(C)=O	inactive	inactive	inactive			inactive	inactive	inactive	inactive	inactive
CCC(=O)OCc1ccc(OC)cc1	inactive	inactive	inactive	inactive		inactive	inactive			inactive
